# Assay outcomes: PubChem BioAssay, National Center for Advancing Translational Sciences (NCATS)
# HP1b binding inh = HP1-beta chromodomain-methylated histone interaction inhibition; P83916; AlphaScreen HP1-beta / biotin-H3K9me3 peptide binding; Potency, µM (series often up to 114 µM), actives largely listed as inhibitors; 0.56% of 390,000 active; AID 540317; also: nearly all actives have a fitted effect of over 70% in size
#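 HP1-beta protein (50 nM final) preincubated 30 min at room temperature with biotinylated H3(1-18)K9me3 peptide (50 nM) in PBS pH 7.4, 0.01% Tween-20, then compound added for 30 min. AlphaScreen streptavidin donor/nickel chelate acceptor beads (10 ug/mL final), 30 min dark, luminescence read.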
# PLK1 PBD block = blocks phosphopeptide binding to human PLK1 polo-box domain; P53350; AID 720504; Plk1 PBD binding of FITC phosphopeptide, fluorescence polarization; 2.8% of 360,000 active; Potency, µM, usual class: inhibitors; also: series mostly up to about 57 µM; nearly all actives have a fitted effect of over 65% in size
# BAZ2B inh = blocks human BAZ2B. Potency, µM (highest dose often 114 µM), hits mostly inhibitors. AID 504333. Q9UIF8. AlphaScreen BAZ2B-H3K14Ac peptide displacement. 4.4% of 360,000 active; also: nearly all actives have a fitted effect of over 60% in size
#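 AlphaScreen displacement: compounds (up to 110uM) incubated 30 min at room temperature with a preformed 50 nM BAZ2B/50 nM biotinylated H3K14Ac peptide complex in PBS pH 7.4 with Tween-20. Donor and acceptor beads at 10 ug/mL final added, 20 min light-protected before reading.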
# JMJD2A Tudor inh = JMJD2A Tudor domain (human) inhibition. O75164. AlphaScreen JMJD2A-Tudor / H3K4me3 peptide binding. Potency, µM (top dose mostly 114 µM), actives largely listed as inhibitors. 4.4% of 390,000 active. AID 504339; also: nearly all actives have a fitted effect of over 50% in size
# PI5P4Ka inh = inhibitors of human PI5P4K alpha | PI5P4Kalpha enzyme, ADP-Glo luminescence, 60 min; stronger effect = lower value | 1.2% of 330,000 active | max response, %; active = max response of -50% or lower; inconclusive = between -30% and -50%; inactive = -30% or higher; also: value at the top dose of about 77 µM
#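 ADP-Glo luminescence end-point after a 60 min room-temperature kinase reaction. PI5P4Kalpha and substrate in HEPES pH 7.4 buffer with EGTA, 0.1% CHAPS and 5% DMSO; ATP at 5 microM final.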
# G9a inh = G9a (human) methyltransferase inhibition; Potency, µM (series often up to 102 µM), hits mostly inhibitors; G9a H3K9 monomethylation, AlphaScreen, 2 h; Q96KQ7; 8.8% of 350,000 active; AID 504332; also: nearly all actives have a fitted effect of over 75% in size
#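 Quantitative HTS format: methyltransferase activity on a biotin-tagged H3K9 peptide is measured by AlphaScreen, using a rabbit anti-monomethyl-H3K9 antibody with streptavidin donor and anti-IgG acceptor beads. Final levels are 20 nM enzyme, 500 nM peptide, 20 uM SAM; 2 h RT.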
# Numbers stand for hits; - = inactive; ? = inconclusive; . = no result shown; ! = repeats disagree; [ ] = remark or other dose. Rows were chosen to be rich in hits. Some 12% of all compounds tested hit in one or more screens of this group. Unless noted, calls follow the shape of the dose curve; as a rule, active = well fitted curve in the direction sought with a large enough effect; inconclusive = small, poorly fitted or top-dose-only effect, or another doubt; inactive = no such curve, though single readings can be large; an effect the other way counts as inactive or inconclusive.
SMILES,HP1b binding inh,PLK1 PBD block,BAZ2B inh,JMJD2A Tudor inh,PI5P4Ka inh,G9a inh
O=S(c1cc(Cl)cc(Cl)c1O)c1cc(Cl)cc(Cl)c1O,.,?,.,.,-51,?
COc1ccc2sc(NC(=O)c3ccco3)nc2c1,-,-,?,?,.,7.08µM
N#CC1=C(N)n2c(s/c(=C\c3cccs3)c2=O)=C(C#N)C1c1cccs1 (stereo not drawn),-,-,-,-,-56.2,35.5µM
O=C(CSc1nnc(-c2cccnc2)n1-c1ccc(F)cc1)NCc1ccc2c(c1)OCO2,-,12µM,-,-[11.4 µM],-,-
O=C(CN1CCN(c2ccc(O)cc2)CC1)N1CCc2ccccc21,?,-,-,79µM,-,10µM
O=C(NC1CCCCC1)C(c1cccnc1)N(C(=O)c1ccc(Cl)nc1)C1CCCCC1 (stereo not drawn),-,-,-,-,-,-
Cc1ccc(C)c(NC(=O)CCC(=O)NNC(=S)Nc2ccccc2)c1,-,-,-,-,-,50µM
CCCCCn1c(N2CCN(c3cccc(Cl)c3)CC2)nc2c1c(=O)[nH]c(=O)n2C,-,-,-,?,-,-
COc1ccccc1N1CCN(C(=O)c2sc3ncnc(N4CCN(c5ccccn5)CC4)c3c2C)CC1,-,-,?,-,-,-
O=c1[nH][nH]c(C(F)(F)F)c1/C=N/N1CCOCC1,-,-,-,-,-,40µM
CCOC(=O)c1c(NC(=O)c2noc3c2CCCC3)sc(C)c1C,.,.,-,.,.,28µM
CCC12CN3CCN(CC(C3)/C1=N\NC(=O)c1ccc(F)cc1)C2,-,21.2µM,-,?,-,-
CCOC(=O)C1CCCCN1Cc1ccccc1C(F)(F)F (stereo not drawn),?,-,-,4.47µM,.,-
CN(C)CCNC(=O)c1cccc2ccc(-c3ccc(-c4ccccc4)cc3)nc12,-,-,.,56µM,?,.
CCOc1ccc(-n2c(SCc3nc(-c4ccc(C)cc4)no3)nnc2-c2ccncc2)cc1,-,-,-,-,.,79µM
Cc1ccc(S(=O)(=O)Cc2ccc(C(=O)N3CCN(c4cccc(C)c4C)CC3)o2)cc1,-,-,-,?,-,-
O=c1c2[nH]c3ccc(Cl)cc3c2ncn1CCN1CCCCC1,-,-,-,-,-,-
CCCN1CCc2c(sc(NC(=S)NC(=O)c3ccccc3)c2C#N)C1,?,7.5µM,?,?,?,10µM
Cc1ccc(Nc2c(-c3ccccn3)nc3cc(C)ccn23)cc1,?,-,16µM,40µM,-,?
Cc1ccc(Cl)cc1N1CCN(CCCNC(=O)c2ccc3nc(N4CCCCC4)sc3c2)CC1,-,.,-,?,.,-
CN1CCN(c2ccc(S(=O)(=O)N3CCCCC3)cn2)CC1,-,-,-,-,-,-
CC(Oc1ccc(Br)cc1)C(=O)Nc1ccc(S(=O)(=O)N(C)C2CCN(C)CC2)cc1 (stereo not drawn),-,-,-,-,-,35µM
O=S(=O)(Nc1cc(Sc2cccc3cccnc23)c(O)c2ccccc12)c1ccccc1,.,.,?,.,.,1.6µM
CCN(CC)Cc1c(O)ccc2c(-c3ccccc3)cc(=O)oc12,-,-,-,-,-,-
Cc1ccc(N2CCN(C(=O)Nc3cccc([N+](=O)[O-])c3)CC2C)cc1 (stereo not drawn),?,-,56µM,?,-,?
SMILES,HP1b binding inh,PLK1 PBD block,BAZ2B inh,JMJD2A Tudor inh,PI5P4Ka inh,G9a inh
COCc1cc(C)nc(OCC(=O)N/N=C/c2ccc(-c3cc([N+](=O)[O-])ccc3C)o2)c1C#N,-,-,-,-,-,-
Cc1cccc(CCNC(=O)CC2C(=O)NCCN2CC2CCCCC2)n1 (stereo not drawn),-,-,-,-,-,?
COc1ccc(-c2ccc(C)cc2)cc1C1C2C=CCC(C)C2C(=O)N1Cc1ccccc1 (stereo not drawn),-,.,.,-,.,.
CCOc1ccc(N2C(=O)CC(NCCc3c[nH]c4ccccc34)C2=O)cc1 (stereo not drawn),-,-,-,-,-,?
COc1ccc(CCNC(=O)c2ccc3c(c2)N(Cc2cccc(C)c2)C(=O)c2ccccc2S3(=O)=O)cc1OC,-,.,?,-,.,-
Cc1ccc(Cl)cc1NC(=O)Nc1cn(CC(C)C)c(=O)c2ccccc12,-,.,-,-,.,?
CCc1ccc(NC(=O)c2ccc3ncsc3c2)cc1,.,.,-,.,.,-
COc1cccc(C(c2nnnn2CCc2ccccc2)N2CCN(c3ccccc3)CC2)c1OC (stereo not drawn),-,29.9µM,-,-[11.4 µM],-,?
Cn1cccc1C(=O)N1CCC2(CC1)CCN(c1ccccn1)CC2,.,.,.,.,.,-[12.7 µM]
Cn1c2ccccc2c2cc(/C=N/NC(=O)c3ccc(O)cc3O)ccc21,-,-,-,-,-61.9,.
COC(=O)C(C)N1C(=O)S/C(=C\c2ccc(-c3ccc(C(=O)O)cc3C)o2)C1=O (stereo not drawn),?,30µM,?,?,?,40µM
CC1CN(c2ccc([N+](=O)[O-])cc2C#N)CC(C)O1 (stereo not drawn),-,-,-,-,-,-
Cc1ccc(OCCNc2cc(N3CCN(CCO)CC3)ccc2[N+](=O)[O-])cc1C,?,-,32µM,?,-,?
CC(C)CC(NC(=O)CC12CC3CC(CC(C3)C1)C2)C(=O)NC1=NCCS1 (stereo not drawn),-,15µM,-,22.4µM,-,.
CCc1ccccc1CC1CN(Cc2ccccc2)Cc2ccccc2N1c1ccc(OC)cc1 (stereo not drawn),.,-,.,.,-,.
CCOC(=O)c1c(-c2ccccc2)csc1NC(=O)COc1ccc2c(C)cc(=O)oc2c1,?,27µM,-,-,-,-
O=[N+]([O-])c1cc(S(=O)(=O)N2CCCC2)ccc1N/N=C1/CCCc2ccccc21,?,-,3.5µM,?,-,4.5µM
OC(COc1ccc(Br)cc1)CN1CCC(Cc2ccccc2)CC1 (stereo not drawn),-,-,-,-,-,79µM
O=S(=O)(c1ccc(NC(=S)N2CCN(c3ccccc3F)CC2)cc1)N1CCOCC1,-,19µM,-,-[11.4 µM],-,-
Cc1cc(=O)oc2c(O)c(O)ccc12,-,?,.,10µM,-,.
Cc1ccc(/C=C2/SC(=S)N(C3CCCCC3)C2=O)o1,-,?,?,-,-,40µM
Cc1ccc(/C=N/N2CCN(Cc3ccccc3)CC2)s1,?,-,7.1µM,50µM,-,-[0.501 µM]
COC(=O)c1c(NC(C)=O)sc2c1CCN(Cc1ccccc1)C2,-,-,-,-,-,.
Cc1cc(Nc2nc3ccccc3c3nnc(C)n23)ccc1Br,-,.,-,-,.,-
COc1cccc(C(=O)/C=C/c2ccc(N3CCCCC3)c([N+](=O)[O-])c2)c1,?,-,10µM,39.8µM,-,7.08µM
Fc1ccc(OCCCCCN2CCCC2)cc1,-,-,-,-,.,-
O=C(Nc1cccc(-c2csc(Nc3ccccc3)n2)c1)c1ccccc1,-,-,-,-,-,-
CC(=O)N1CCc2cc(C(=O)CN3CCN(c4ccccn4)CC3)ccc21,-,-,-,-,-,20µM
